Platelet DG rel: inhibitors of platelet dense granule secretion, primary screen, cell-based, MLPCN, human platelets; human platelet-rich plasma, SFLLRN dense granule ATP release, luminescence; inhibition, %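 (compounds screened at 7.5 µM in platelet-rich plasma)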; 300,000 compounds, 0.22% hits; AID 1663, 2009;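 active = mean replicate score, as percent of positive control, at or above 50; inconclusive = mean below 50 but at least one replicate at or above 50; inactive = mean and every replicate below 50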
TPT1 inh: Candida albicans TPT1 enzyme inhibitors, primary screen, biochemical, fluorescence polarization | tRNA 2'-phosphotransferase TPT1 (Candida albicans SC5314) | recombinant caTPT1, FP RNA substrate dephosphorylation | inhibition, % at 5 µM | 300,000 compounds, 0.81% hits | AID 1962, 2009;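 active = inhibition above the mean of all tested compounds plus 3 SD, set per screening campaign, cut at about 24% in these data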;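 also: plate controls were DMSO alone for no effect and ferristatin control at 100 nM for full effect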
SKKanGAS inh: S. pyogenes SKKanGAS growth inhibitors in kanamycin, primary screen, streptokinase expression inhibitor project, SKKanGAS strain, BacTiter-Glo luminescence; inhibition, % at 7.5 µM; 300,000 compounds, 1.3% hits; 6 h; AID 1662, 2009;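 active = mean replicate score, as percent of positive control median, at least 50; inconclusive = mean below 50 but one replicate at or above 50; inactive = mean and every replicate below 50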;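 also: strain carries kanamycin resistance gene driven by streptokinase promoter and grows in 40 µg/ml kanamycin; loss of luminescence reflects streptokinase promoter inhibition or plain growth inhibition; 0% = median of DMSO wells and 100% = positive control at its reference dose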
PHOSPHO1 block: PubChem AID 1565; Phosphoethanolamine/phosphocholine phosphatase (Homo sapiens), Q8TCT1; recombinant PHOSPHO1, absorbance phosphatase assay; inhibition, % at 13.3 µM; 290,000 compounds, 1.1% hits; in the data active = inhibition above about 60%
Rtt109 Vps75: inhibitors of C. albicans Rtt109/Vps75 HAT, primary screen, biochemical, ThioGlo CoA-SH fluorescence, plate reader; Histone acetyltransferase RTT109 (Candida albicans (strain SC5314 / ATCC MYA-2876)), …; purified Rtt109/Vps75, 4 h; inhibition, % at 34.9 µM; 330,000 compounds, 0.16% hits;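 active = inhibition of at least 50% in every replicate; inconclusive = best replicate reaches 50% inhibition but some replicates fall short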
Target sequence (Q5AAJ8 whole entry, looked up): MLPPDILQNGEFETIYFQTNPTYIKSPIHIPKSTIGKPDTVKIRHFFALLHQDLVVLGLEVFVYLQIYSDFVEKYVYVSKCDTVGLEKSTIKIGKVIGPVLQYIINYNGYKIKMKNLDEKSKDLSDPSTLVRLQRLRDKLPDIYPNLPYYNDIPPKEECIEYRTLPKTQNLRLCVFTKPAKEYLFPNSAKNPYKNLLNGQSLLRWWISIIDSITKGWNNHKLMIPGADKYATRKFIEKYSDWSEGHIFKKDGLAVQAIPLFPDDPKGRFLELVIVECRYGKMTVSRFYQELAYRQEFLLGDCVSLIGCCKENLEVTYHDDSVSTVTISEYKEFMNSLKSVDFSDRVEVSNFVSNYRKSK
WT yeast gro inh: growth inhibition of WT strain, primary screen, mitochondrial fusion inhibitor project, WT and mutant strains, chemical genetic; 190,000 compounds, 2.1% hits; mitochondrial fusion phenotypic screen; inhibition, % at 10 µM; in the data active = inhibition above about 58%; tested in S. cerevisiae
TPT1 inh confirm: Candida albicans TPT1 inhibitors, confirmation, biochemical, fluorescence polarization, triplicate | 2,400 compounds, 74% hits | inhibition, % at 5 µM | recombinant caTPT1, RNase T1 coupled | shares compounds with TPT1 inh | AID 2149, 2009;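 active = inhibition above the primary screen limit, the mean inhibition of all tested compounds plus 3 SD, cut at about 25% in these data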
RNase T1 inh: RNase T1 inhibitors, counter-screen for TPT1 inhibitor project, biochemical, fluorescence polarization; shares compounds with TPT1 inh; RNase T1 cleavage, 1536-well; inhibition, % at 5 µM; 2,400 compounds, 83% hits; AID 2153, 2009;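 active = inhibition above the solvent-only control well mean plus 3 SD, limit set per screening run, cut at about 23% in these data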;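 also: plate controls were DMSO wells with enzyme for no effect and wells without RNase T1 for full effect; inhibitors block cleavage so intact labeled substrate keeps polarization high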
Target sequence (P00651 whole entry, looked up): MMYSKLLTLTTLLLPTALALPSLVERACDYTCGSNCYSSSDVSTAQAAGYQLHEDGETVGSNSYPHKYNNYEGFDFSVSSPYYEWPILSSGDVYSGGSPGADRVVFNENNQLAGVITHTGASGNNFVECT
* = called active by the depositor; ? = inconclusive; . = no result given. Hits are enriched below; roughly 3.9% of the tested compounds scored in any of these assays.

SMILES	Platelet DG rel	TPT1 inh	SKKanGAS inh	PHOSPHO1 block	Rtt109 Vps75	WT yeast gro inh	TPT1 inh confirm	RNase T1 inh
Cc1ccc(C(=O)NC(=S)Nc2ccc(Oc3ccc(Cl)cc3)cc2)cc1	9	-4	-3	-11	0	8	.	.
Cc1nnc(C)n1/N=C/c1ccc(O)cc1	0	-2	0	6	8	-9	.	.
Cc1cccc(C)c1OCC(O)CNC(C)c1ccccc1 (centres undefined)	-3	2	4	22	1	.	.	.
CCOc1ccc(S(=O)(=O)NCCC(=O)NCc2cccnc2)cc1	6	-3	1	.	-2	.	.	.
CCn1cc(Cl)c(C(=O)Nc2cccc(CN3CCOCC3)c2)n1	.	.	.	17	-3	.	.	.
CC(=O)CC(=O)NC1CCc2ccccc21 (centres undefined)	.	.	.	.	7	.	.	.
CN1C(=O)/C(=C/c2ccc(OCc3ccc(F)cc3)cc2)N(C)C1=S	-5	-2	-6	9	-1	.	.	.
C#CCN1C(C)=CC(=O)[C@@H](O)[C@H]1c1ccccc1Br	.	.	.	.	6	.	.	.
Cc1sc2nc(CSc3nnc(Cc4cccs4)n3C3CCCCC3)[nH]c(=O)c2c1C	0	38*	7	22	12	-7	66*	74*
O=C(NC(=S)NCCC1=CCCCC1)c1ccco1	-2	-3	-11	28	2	45	.	.
CCCN1CCc2c(sc(NC(=O)c3ccc(S(=O)(=O)N4CCCC4)cc3)c2C(N)=O)C1	5	120*	2	13	0	.	132*	132*
COc1cc2c(cc1OC)C(c1cccc(Br)c1)CC(=O)N2 (centres undefined)	3	.	-2	44	-2	.	.	.
COc1ccc(/C=C2\SC(=S)N(CCCC(=O)Nc3cccc(C(=O)O)c3)C2=O)cc1OC	0	36*	28	20	15	.	50*	66*
CCOc1ccc(N2C(=O)CC(/C=C3/N(C)c4ccccc4C3(C)C)C2=O)cc1 (centres undefined)	-36	25*	11	-70	13	14	18	26*
O=C(O)c1cc(Cl)ccc1-c1ccc(/C=C/c2cc(C(F)(F)F)[nH]c(=O)n2)o1	-1	62*	7	33	-373	-11	85*	91*
Nc1c(C(=O)Nc2nccs2)sc2nc(-c3cccs3)cc(C(F)(F)F)c12	3	31*	10	58	-6	-31	29*	41*
NNc1nc2c(-c3ccc(F)cc3)nnn2c2ccccc12	24	29*	9	-5	-10	34	81*	91*
NS(=O)(=O)c1ccc(-c2ccc(/C=C3\SC(=S)N(C4CCS(=O)(=O)C4)C3=O)o2)cc1 (centres undefined)	-3	109*	73*	3	-3	.	154*	142*
c1ccc(-c2ccccc2OCCCCN2CCCCC2)cc1	-1	51*	-2	-2	8	4	4	9
C[C@@H]1CN(c2c(F)c(N)c3c(=O)c(C(=O)O)cn(C4CC4)c3c2F)C[C@H](C)N1	.	.	.	44	.	6	.	.
Cc1ccc(C)c(NC(=O)COC(=O)c2cc3ccccc3oc2=O)c1	.	.	.	.	-1	.	.	.
FC(F)(F)c1cccc(NC(=S)Nc2ccc(Cl)cc2Cl)c1	5	-4	?	2	-3	3	.	.
COc1ccc(/C=C2\C(=O)NC(=S)N2C(=O)c2ccc(F)cc2)cc1	-10	148*	38	-50	-23	16	156*	145*
Cc1cc(=O)[nH]c(N2CCCCC2)n1	.	.	.	.	-5	.	.	.
COC(=O)c1cc(NC(=O)c2cccc(C(F)(F)F)c2)c(=O)oc1C/C=N/OCc1cccc(Cl)c1Cl	1	35*	24	5	-5	13	38*	45*
SMILES	Platelet DG rel	TPT1 inh	SKKanGAS inh	PHOSPHO1 block	Rtt109 Vps75	WT yeast gro inh	TPT1 inh confirm	RNase T1 inh
CC1CCc2nc(NC(=O)C3CC3)sc2C1 (centres undefined)	0	-4	-1	-11	-6	16	.	.
COc1cc(Cl)ccc1OCc1cc(C(=O)NCc2cc(C(C)C)no2)no1	-5	0	-5	23	4	.	.	.
CNc1ccc(Br)cc(C(=O)/C=C/c2ccc(Cl)cc2Cl)c1=O	-3	69*	17	4	6	17	58*	72*
O=S(=O)(c1ccc(-c2ccon2)s1)N1CCN(c2ccncc2)CC1	-8	44*	-2	-6	.	.	19	26*
CC(=O)c1cccc(NS(=O)(=O)c2ccc(-c3cnc(C4CC4)o3)cc2)c1	0	28*	-8	32	8	.	7	9
CN1/C(=C\C=C(/C#N)C(=O)Nc2ccc(Cl)cc2)C(C)(C)c2ccccc21	-2	112*	-2	-7	-5	5	36*	52*
N#CCCn1nc2c(c1N)CCC2	.	.	.	.	1	.	.	.
CC(C)N(C(=O)[C@H]1C[C@H](CC(=O)NCCN2CCOCC2)C(=O)N2CCc3c([nH]c4cc(CCC(=O)N(C)C)ccc34)[C@]12C)C(C)C	.	.	.	.	4	.	.	.
COc1cc(C=NO)nc(-c2ccccn2)c1	.	.	.	.	1	.	.	.
O=C(N[C@@H](Cc1ccccc1)C(=O)OCc1ccccc1)c1ccco1	.	.	.	.	-2	.	.	.
Nc1cccc(-c2cn(-c3cc4cc(C#CC5(O)CCCCC5)ccc4oc3=O)nn2)c1	.	.	.	.	-17	.	.	.
Cc1noc(NS(=O)(=O)c2ccc(NC(=O)c3ccccc3NS(=O)(=O)c3ccc(F)c(F)c3)cc2)c1C	.	.	.	.	2	.	.	.
O=C(C[n+]1cccc2ccccc21)c1ccc(NC(=O)c2ccccc2)cc1	7	40*	0	22	.	17	28*	41*
CC(=O)c1cc(NC(=O)c2ccc(C)cc2)c(=O)oc1/C=C/N(C)C	4	156*	-1	-4	2	-13	134*	135*
CC(C)(C)OC(=O)N1Cc2ccccc2C[C@H]1C(=O)NCC(=O)NCC1CCCO1 (some centres undefined)	-3	0	3	32	-1	.	.	.
O=C(CCCN1C(=O)/C(=C\c2ccco2)SC1=S)Nc1ccc(O)cc1C(=O)O	7	27*	6	7	?	.	10	18

Screening results deposited in PubChem BioAssay by several laboratories.
